This is a sample that favours compounds with a hit; in the whole collection about 4.2% have one here.
S1P4 antagonist: S1P4 receptor antagonists, primary screen, cell-based; AID 1510, 2009; 220,000 compounds, 0.26% hits; S1P4-expressing cells, antagonist mode, reporter read-out; Sphingosine 1-phosphate receptor 4 (Homo sapiens), O95977; inhibition, % at 4.98 µM; in the data active = inhibition above about 29%;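 also: 0% = wells stimulated with agonist and 100% = vehicle wells without agonist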
Target sequence (O95977 whole entry, looked up): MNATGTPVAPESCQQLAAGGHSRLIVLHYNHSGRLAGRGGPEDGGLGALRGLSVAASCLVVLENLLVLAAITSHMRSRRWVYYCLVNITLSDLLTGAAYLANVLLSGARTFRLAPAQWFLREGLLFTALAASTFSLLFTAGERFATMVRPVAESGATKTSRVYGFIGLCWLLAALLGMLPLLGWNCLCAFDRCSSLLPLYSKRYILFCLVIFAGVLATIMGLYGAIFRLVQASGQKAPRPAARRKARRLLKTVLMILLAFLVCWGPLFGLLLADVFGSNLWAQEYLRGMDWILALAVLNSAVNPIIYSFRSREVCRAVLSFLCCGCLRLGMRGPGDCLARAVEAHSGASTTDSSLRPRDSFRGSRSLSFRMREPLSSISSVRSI
CHOP inhibitor: inhibitors of CHOP promoter induction, primary screen, cell-based, unfolded protein response, luciferase reporter. inhibition, % at 10 µM. CHO-K1 CHOP-promoter luciferase, tunicamycin-induced, 15-18 h. 220,000 compounds, 3.8% hits;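 active = compounds that reduced the stress-induced luciferase reporter signal by more than about 70% of percent inhibition, limit read from the data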;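 also: 0% = tunicamycin plus vehicle and 100% = wells without tunicamycin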
S1P4 agonist: S1P4 receptor agonists, primary screen, cell-based. 220,000 compounds, 0.35% hits. S1P4-expressing cell line, agonist reporter assay. activation, % at 4.98 µM; in the data active = activation above about 11%;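 also: 0% = DMSO vehicle and 100% = reference agonist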
Hsp70 activator: Hsp70 transcriptional activators, primary screen, cell-based, HeLa, Hsp70 promoter luciferase, luminescence, 10 µM | HeLa Hsp70 promoter luciferase reporter; scaled: vehicle 0, proteasome-inhibitor control 100% | activation, % at 10 µM | 200,000 compounds, 0.04% hits | AID 1203, 2008;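 active = activation above the mean across all tested compounds plus 3 SD, cutoff set per campaign, cut at about 5.5% in these data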;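 also: 100% = MG132 at 30 µM as the positive control and 0% = DMSO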
Numbers without * were called inactive; . = no result given.

SMILES	S1P4 antagonist	CHOP inhibitor	S1P4 agonist	Hsp70 activator
CCCCN(CCCC)CP(=O)(c1ccccc1)c1ccccc1	7	73*	1	0
C(=N\Nc1ncnc2sc3c(c12)CCC3)/c1ccncc1	-31	-10	2	0
COc1ccc(CCNC(=O)COC(=O)C23CC4CC(CC(Br)(C4)C2)C3)cc1	-24	54	2	0
CCCNC(=O)COC(=O)c1ccccc1OCC(=O)Nc1ccc(Br)cc1	7	80*	1	0
C=CCn1c(COc2ccc(CC)cc2)nnc1SC/C(O)=C(\C#N)c1nc2ccccc2[nH]1	-18	88*	0	-1
CC(C)Oc1ccc(/C=N/NC(=O)C2CCCN2S(=O)(=O)c2ccc(Cl)cc2)cc1 (stereo unspecified)	-15	79*	-2	0
COc1ccc(/C=N/NC(=O)c2ccc(C)cc2)cc1CN1CCN(c2ccc(F)cc2)CC1	-7	-10	7	0
CCOc1ccc(OCC)c(NC(=O)CSCCc2ccccn2)c1	-1	10	0	0
CCCN(CC(=O)Nc1cc(C)on1)S(=O)(=O)c1cccc(C(F)(F)F)c1	-7	7	-3	0
CCc1ccc(NC(=O)c2ccc(F)c(S(=O)(=O)NCC3COc4ccccc4O3)c2)cc1 (stereo unspecified)	-6	78*	1	0
O=C(Nc1cc(C(F)(F)F)ccc1Cl)c1ccc(NC(=O)C(F)(F)F)cc1	-25	45	1	0
CCOC(=O)c1nnn(-c2nonc2N)c1CN(C)Cc1ccccc1	-4	81*	1	0
Cc1nn(-c2ccccc2)c(N2CCCC2)c1/C=C1\N=C(c2ccccc2)OC1=O	-7	26	0	0
OC(CNCCc1ccc(Cl)cc1)COc1ccc2ccccc2c1 (stereo unspecified)	-15	100*	2	0
CN(C)CC(=O)c1ccc(-c2ccccc2)cc1	8	27	2	0
O=C(c1ccccc1)C(Nc1ccccn1)c1ccccc1 (stereo unspecified)	12	34	2	0
CCN(CC(O)Cn1c2ccccc2c2ccccc21)S(=O)(=O)c1ccc(F)cc1 (stereo unspecified)	-1	70*	0	-1
CC(C)c1onc(C(=O)N2CCOCC2)c1[N+](=O)[O-]	-7	22	-1	0
O=C(NC1CCCC1)C1CCC(=O)N1CCc1ccccc1 (stereo unspecified)	4	-10	-3	0
Cc1cc(C(C)(C)C)oc1C(=O)N(CC(=O)NC1CCCC1)c1cccc(C(F)(F)F)c1	-21	83*	-3	0
Cc1nn(-c2ccccn2)c2nc(-c3cccs3)cc(C(=O)NCc3ccco3)c12	13	-30	0	0
NC(=O)C1(N2CCCCC2)CCN(CC(=O)Nc2cc(Cl)ccc2Cl)CC1	-4	76*	-2	0
Cc1nc(SC(C(N)=O)c2ccccc2)c(C#N)c(C)c1C (stereo unspecified)	11	-2	0	.
Cc1cccc(Nc2nc(-c3c(C)nc4ccccn34)cs2)c1	-10	77*	2	0
O=C(NCc1ccco1)c1cc2cc3ccc(Cl)cc3nc2o1	-8	80*	-4	0
SMILES	S1P4 antagonist	CHOP inhibitor	S1P4 agonist	Hsp70 activator
COc1cccc(-c2nc(N3CC(C)CC(C)C3)c3ccccc3n2)c1O (stereo unspecified)	-3	76*	1	0
CCCCNC(=S)N(C)/N=C/c1c(F)c(F)c(F)c(F)c1F	-30	22	2	0
Cc1ccc(NC(=O)COc2ccc3oc4c(c3c2)CCCC4)nc1	-14	76*	1	0
C/C(=N\NS(C)(=O)=O)c1ccccc1	-1	18	-1	0
O=S(=O)(Nc1ccc(Cl)cc1)c1ccc(N2CCOCC2)c(NC(=S)NCCN2CCOCC2)c1	-11	81*	2	0
Cc1ccc(S(=O)(=O)c2c(C)nn(C(C)(C)C)c2OC(=O)c2ccco2)cc1	3	22	-2	0
CC(C)(C)c1cc(OS(C)(=O)=O)ccc1O	-23	32	0	0
NNc1nc2c(-c3ccc(Cl)cc3)nnn2c2ccccc12	-5	91*	4	0
Cc1ccc(NC(=O)C(=O)Nc2ccc(C)cn2)nc1	-14	-28	2	0
O=C(NC(NC(=S)Nc1ccccc1Cl)C(Cl)(Cl)Cl)c1cccc(Cl)c1 (stereo unspecified)	-1	87*	3	0
CCNc1nc(CC)nc2c1oc1ccccc12	-3	12	1	0
Cc1ccc(-c2csc(/C=C3\SC(C)C(=O)N3CC(=O)Nc3ccccc3F)n2)cc1 (stereo unspecified)	-13	93*	1	.
Cc1ccc(Cn2cccc2/C=C2/C(=N)N3C=CSC3=NC2=O)cc1	-10	94*	0	0
COC(=O)c1ccc(NC(=S)N2CCN(Cc3ccccc3Cl)CC2)cc1	-3	35	-1	0
